For 18 compounds, viability results are on record in PubChem BioAssay.

Activity calls are given as the source filed them.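 How the source made its calls: active means normalized viability below 100% at a tested concentration; inactive means the rest.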

The nature of the first experiment: drug combination growth inhibition, ovarian cancer – cell-based, oncology-focused library, rucaparib conditional, profiling panel (AID 1508598). The note with it: patient-derived ovarian cancer cells, CellTiter-Glo viability, 144 h; at 0.00488 µM; OCI-P5x cells; with rucaparib 20 µM; hits give low values; 100% = cells with rucaparib alone. For orientation: Cellular ATP, detected with luciferase, serves as a proxy for viable cell number.
Regarding `N[C@@H]1CCCN(c2c(/C=C3\SC(=O)NC3=O)cccc2-c2ccccc2)C1`, the viability is 103% (inactive).
Same read-out and setting: for `C[C@@H]1C[C@H]2[C@@H]3CCC4=CC(=O)C=C[C@]4(C)[C@]3(F)[C@H](O)C[C@]2(C)[C@]1(O)C(=O)CO` the value was 112% (inactive).
Take `Cc1cc2c(C(=O)NC[C@H](C)c3ccccc3)c(O)c(O)cc2c(O)c1-c1c(C)cc2c(C(=O)NC[C@H](C)c3ccccc3)c(O)c(O)cc2c1O`: the viability is 97.9% (active).
Same read-out and setting: the figure for `Nc1nc(F)nc2c1ncn2[C@H]1O[C@H](CO)[C@@H](O)[C@@H]1O` is 102% (inactive); for `COc1cccc2c1C(=O)c1c(O)c3c(c(O)c1C2=O)C[C@@](O)(C(=O)CO)C[C@H]3O[C@H]1C[C@H](N)[C@@H](O)[C@H](C)O1` it is 106% (inactive).
For `C=C1/C(=C/C=C2\CCC[C@@]3(C)[C@H]2CC[C@H]3[C@H](C)/C=C/[C@@H](C)C(C)C)C[C@H](O)C[C@@H]1O`, the viability was 105% (inactive).
Regarding `CO[C@H]1C[C@H]2CC[C@@H](C)[C@@](O)(O2)C(=O)C(=O)N2CCCC[C@H]2C(=O)O[C@H]([C@H](C)C[C@@H]2CC[C@H](OP(C)(C)=O)[C@H](OC)C2)CC(=O)[C@H](C)/C=C(\C)[C@@H](O)[C@@H](OC)C(=O)[C@H](C)C[C@H](C)/C=C/C=C/C=C/1C`, the viability was 76.6% (active).
The same measure, in the same setting: the figure for `C=CCNC1=C2C[C@@H](C)C[C@H](OC)[C@H](O)[C@@H](C)/C=C(\C)[C@H](OC(N)=O)[C@@H](OC)/C=C\C=C(\C)C(=O)NC(=CC1=O)C2=O` is 122% (inactive); for `CC[C@]1(O)C[C@@H]2CN(CCc3c([nH]c4ccccc34)[C@@](C(=O)OC)(c3cc4c(cc3OC)N(C=O)[C@@H]3C45CCN4CC=C[C@](CC)([C@H]45)[C@H](OC(C)=O)[C@]3(O)C(=O)OC)C2)C1` (stereo partly specified) it is 105% (inactive); for `COc1cccc2c1C(=O)c1c(O)c3c(c(O)c1C2=O)C[C@@](O)(C(C)=O)C[C@H]3O[C@H]1C[C@H](N)[C@H](O)[C@H](C)O1` it is 99.2% (active).
`CCOc1ccc(Cc2cc([C@@H]3O[C@H](CO)[C@@H](O)[C@H](O)[C@@H]3O)ccc2Cl)cc1`: the viability was 105% (inactive).
On the same count and under the same terms, the figure for `CC(=O)[C@]1(O)Cc2c(O)c3c(c(O)c2[C@H](O[C@H]2C[C@H](N)[C@H](O)[C@H](C)O2)C1)C(=O)c1ccccc1C3=O` is 110% (inactive); for `CCC1=CC2CN(C1)Cc1c([nH]c3ccccc13)[C@@](C(=O)OC)(c1cc3c(cc1OC)N(C)[C@H]1[C@@](O)(C(=O)OC)[C@H](OC(C)=O)[C@]4(CC)C=CCN5CC[C@@]31[C@H]54)C2` (stereo partly specified) it is 52.9% (active); for `CC(=O)O[C@H]1C(=O)[C@@]2(C)C([C@H](OC(=O)c3ccccc3)[C@]3(O)C[C@H](OC(=O)[C@H](O)[C@@H](NC(=O)c4ccccc4)c4ccccc4)C(C)=C1C3(C)C)[C@]1(OC(C)=O)CO[C@@H]1C[C@H]2O` (stereo partly specified) it is 97.9% (active).
For the compound `CO[C@H]1C[C@H]2CC[C@@H](C)[C@@](O)(O2)C(=O)C(=O)N2CCCC[C@H]2C(=O)O[C@H]([C@H](C)C[C@@H]2CC[C@H](OC(=O)C(C)(CO)CO)[C@H](OC)C2)CC(=O)[C@H](C)/C=C(\C)[C@@H](O)[C@@H](OC)C(=O)[C@H](C)C[C@H](C)/C=C/C=C/C=C/1C`, the viability was 71.8% (active).
In the case of `CO[C@H]1/C=C\C=C(\C)C(=O)NC2=CC(=O)C(NCCN(C)C)=C(C[C@@H](C)C[C@H](OC)[C@H](O)[C@@H](C)/C=C(\C)[C@@H]1OC(N)=O)C2=O`, the viability is 117% (inactive).
Same read-out and setting: for `CC(C)(C(=O)NCC(F)(F)C(F)(F)F)C(=O)N[C@H]1C(=O)Nc2ccccc2-c2ccccc21` the value was 99.5% (active); for `CC1(C)O[C@@H]2C[C@H]3[C@@H]4CCC5=CC(=O)C=C[C@]5(C)[C@]4(F)[C@H](O)C[C@]3(C)[C@@]2(C(=O)CO)O1`, 96.8% (active).

Staying with this experiment, now noted: patient-derived ovarian cancer cells, CellTiter-Glo viability, 144 h; at 0.00488 µM; OCI-P5x cells; without rucaparib; hits give low values.
For the compound `N[C@@H]1CCCN(c2c(/C=C3\SC(=O)NC3=O)cccc2-c2ccccc2)C1`, the viability was 108% (inactive).
Still for that read-out and setting: the figure for `C[C@@H]1C[C@H]2[C@@H]3CCC4=CC(=O)C=C[C@]4(C)[C@]3(F)[C@H](O)C[C@]2(C)[C@]1(O)C(=O)CO` is 115% (inactive); for `Cc1cc2c(C(=O)NC[C@H](C)c3ccccc3)c(O)c(O)cc2c(O)c1-c1c(C)cc2c(C(=O)NC[C@H](C)c3ccccc3)c(O)c(O)cc2c1O` it is 91.4% (active); for `Nc1nc(F)nc2c1ncn2[C@H]1O[C@H](CO)[C@@H](O)[C@@H]1O` it is 112% (inactive).
For the compound `COc1cccc2c1C(=O)c1c(O)c3c(c(O)c1C2=O)C[C@@](O)(C(=O)CO)C[C@H]3O[C@H]1C[C@H](N)[C@@H](O)[C@H](C)O1`, the viability is 97.5% (active).
The same measure, in the same setting: for `C=C1/C(=C/C=C2\CCC[C@@]3(C)[C@H]2CC[C@H]3[C@H](C)/C=C/[C@@H](C)C(C)C)C[C@H](O)C[C@@H]1O` the value was 102% (inactive); for `CO[C@H]1C[C@H]2CC[C@@H](C)[C@@](O)(O2)C(=O)C(=O)N2CCCC[C@H]2C(=O)O[C@H]([C@H](C)C[C@@H]2CC[C@H](OP(C)(C)=O)[C@H](OC)C2)CC(=O)[C@H](C)/C=C(\C)[C@@H](O)[C@@H](OC)C(=O)[C@H](C)C[C@H](C)/C=C/C=C/C=C/1C`, 61.2% (active).
For the compound `C=CCNC1=C2C[C@@H](C)C[C@H](OC)[C@H](O)[C@@H](C)/C=C(\C)[C@H](OC(N)=O)[C@@H](OC)/C=C\C=C(\C)C(=O)NC(=CC1=O)C2=O`, the viability is 126% (inactive).
On the same count and under the same terms, the figure for `CC[C@]1(O)C[C@@H]2CN(CCc3c([nH]c4ccccc34)[C@@](C(=O)OC)(c3cc4c(cc3OC)N(C=O)[C@@H]3C45CCN4CC=C[C@](CC)([C@H]45)[C@H](OC(C)=O)[C@]3(O)C(=O)OC)C2)C1` (stereo partly specified) is 86.3% (active); for `COc1cccc2c1C(=O)c1c(O)c3c(c(O)c1C2=O)C[C@@](O)(C(C)=O)C[C@H]3O[C@H]1C[C@H](N)[C@H](O)[C@H](C)O1` it is 94.6% (active).
In the case of `CCOc1ccc(Cc2cc([C@@H]3O[C@H](CO)[C@@H](O)[C@H](O)[C@@H]3O)ccc2Cl)cc1`, the viability is 98.8% (active).
The same measure, in the same setting: for `CC(=O)[C@]1(O)Cc2c(O)c3c(c(O)c2[C@H](O[C@H]2C[C@H](N)[C@H](O)[C@H](C)O2)C1)C(=O)c1ccccc1C3=O` the value was 96.9% (active).
As for `CCC1=CC2CN(C1)Cc1c([nH]c3ccccc13)[C@@](C(=O)OC)(c1cc3c(cc1OC)N(C)[C@H]1[C@@](O)(C(=O)OC)[C@H](OC(C)=O)[C@]4(CC)C=CCN5CC[C@@]31[C@H]54)C2` (stereo partly specified), the viability is 20.3% (active).
On to `CC(=O)O[C@H]1C(=O)[C@@]2(C)C([C@H](OC(=O)c3ccccc3)[C@]3(O)C[C@H](OC(=O)[C@H](O)[C@@H](NC(=O)c4ccccc4)c4ccccc4)C(C)=C1C3(C)C)[C@]1(OC(C)=O)CO[C@@H]1C[C@H]2O` (stereo partly specified), for which the viability is 39.8% (active).
As to `CO[C@H]1C[C@H]2CC[C@@H](C)[C@@](O)(O2)C(=O)C(=O)N2CCCC[C@H]2C(=O)O[C@H]([C@H](C)C[C@@H]2CC[C@H](OC(=O)C(C)(CO)CO)[C@H](OC)C2)CC(=O)[C@H](C)/C=C(\C)[C@@H](O)[C@@H](OC)C(=O)[C@H](C)C[C@H](C)/C=C/C=C/C=C/1C`, the viability was 56.9% (active).
`CO[C@H]1/C=C\C=C(\C)C(=O)NC2=CC(=O)C(NCCN(C)C)=C(C[C@@H](C)C[C@H](OC)[C@H](O)[C@@H](C)/C=C(\C)[C@@H]1OC(N)=O)C2=O`: the viability was 117% (inactive).
Take `CC(C)(C(=O)NCC(F)(F)C(F)(F)F)C(=O)N[C@H]1C(=O)Nc2ccccc2-c2ccccc21`: the viability is 94.4% (active).
In the case of `CC1(C)O[C@@H]2C[C@H]3[C@@H]4CCC5=CC(=O)C=C[C@]5(C)[C@]4(F)[C@H](O)C[C@]3(C)[C@@]2(C(=O)CO)O1`, the viability is 110% (inactive).

One may read the viability as a read-out of living cells in per cent, often relative to untreated cells.
